We go through 110 sequences from PubChem BioAssay AID1347426 (Functional Genomics Laboratory (NCATS/FGL), 2020).

Out of some 31,000 sequences screened, about 1,400 (4.5%) were called active. This is one part of a sample in which actives are shown more often than they occur. Unmarked numbers belong to inactive results.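 The calls were made as follows: active = median seed-adjusted z-score above 1 or below -1; inactive = the rest.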

The experiment in a line: Novel Modifiers of Survival Motor Neuron (SMN) Protein: Gene Identification via Genome-wide siRNA Screen.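 Also: luminescence tracks full-length SMN protein made from the SMN2 reporter.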 The note with it: HEK293T SMN2-luciferase reporter, siRNA knockdown, 72 h; actives lie on both sides. An outline of the steps:
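Each of three siRNAs per gene is reverse-transfected (1 pmol) into reporter HEK293T cells whose luciferase output tracks SMN protein level. After 72 h culture, ONE-Glo luminescence is control-normalized, log10-transformed and MAD-standardized; Common Seed Analysis deprioritizes seed-driven hits.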
GACUUUGACAAAGCGAUUATT against SPTAN1: the median seed-adjusted z-score was -0.233.

As to CAGGCAUCAUAUUUUGAAATT against NUDT3, the median seed-adjusted z-score is 0.674.

In the case of UGCUAGUCCUGGGAACAGATT against PPM1J, the median seed-adjusted z-score was -0.901.

For CACGGAUUCUUGUUGGAAATT against RAB33B, the median seed-adjusted z-score was -0.758.

As to CAGUGAAGAUAAAAUUCAATT against CRIP3, the median seed-adjusted z-score is 1.7 (active).

Take GGAUUGCCCAGGGUUCCUATT against DGKQ: the median seed-adjusted z-score is -0.0985.

Regarding AGGAGAUCGUCGUCACUGATT against NNMT, the median seed-adjusted z-score is -0.095.

With CGACUAUGCUUUAGAUUAUTT against MAS1, the median seed-adjusted z-score was -0.0551.

Regarding CCAGUGGAGUGGUAUCUAUTT against RBBP5, the median seed-adjusted z-score is 0.169.

As to GGACCGGCCUUUUCGAAAATT against SNRNP35, the median seed-adjusted z-score is 0.172.

For GGCUAUCAUCUACACCCGATT against UGCG, the median seed-adjusted z-score was 0.492.

With GGAGCCUUGUUGAUCCUUATT against FRAP1, the median seed-adjusted z-score is -1.02 (active).

Regarding CUAUGGGUAUGACUACUUUTT against BPHL, the median seed-adjusted z-score was -0.161.

Take CCCAGUCUGUGAAACCGAATT against JMJD3: the median seed-adjusted z-score is 0.871.

As to GGAUGAUGUGCGUAACAGATT against HAO1, the median seed-adjusted z-score is 0.421.

For GGAUGGAAGAUAGCUUGAATT against CPEB4, the median seed-adjusted z-score is -0.53.

CGGCCGCUCUAUAAGCUGATT against LLGL1: the median seed-adjusted z-score is -1.13 (active).

Take AGAGCAUUGGGUACACCAATT against COL6A2: the median seed-adjusted z-score was 0.0119.

Consider GCACGAAUUUCAGCACCAATT against HOXD1, for which the median seed-adjusted z-score is 0.144.

With CCACCUGUACAGCACGGUATT against TGFB1I1, the median seed-adjusted z-score is 0.887.

For the sequence CCAACCUAAUUAUGGAGGATT against PCDHGB4, the median seed-adjusted z-score is 0.176.

GGAAACGAUUAUUACAACUTT against LRRK2: the median seed-adjusted z-score is -0.671.

Take GCAAGGAUAUGUACCAGAUTT against AGXT: the median seed-adjusted z-score is 0.017.

In the case of GAGAAGAUCUGGAACUCAUTT against CRAT, the median seed-adjusted z-score is -1.42 (active).

Consider GGGAGUCUUUCUUCGGGAATT against ABCG1, for which the median seed-adjusted z-score is -0.609.

In the case of GGGACGGAAUAAAUGCUCUTT against NDUFA13, the median seed-adjusted z-score is -0.138.

Take GCAGAUCCAUCAACUACGATT against UBR4: the median seed-adjusted z-score is 0.602.

For CAUGUGCUAUCGAAAGUAUTT against TCEB1, the median seed-adjusted z-score was 1.08 (active).

As for GACUCGUGGUUUGAAGUGATT against ZNRF1, the median seed-adjusted z-score was -0.808.

Regarding GGAGCACAAUAGAUCUGAATT against SEPX1, the median seed-adjusted z-score was -0.0545.

For the sequence AUGGUUACCUGUUCACCUATT against SLC7A10, the median seed-adjusted z-score is -0.732.

On to CACUAAUCGUGAGCAUGGATT against XRCC5, for which the median seed-adjusted z-score was -1.11 (active).

AGAAAGCUUUGGGCAAAUATT against EEF1B2: the median seed-adjusted z-score was 0.388.

For GCAGUUCCUAAAUUUCCGATT against SNX9, the median seed-adjusted z-score was 0.684.

As to CGGCUGAUGUUCUCGAAUUTT against BRD3, the median seed-adjusted z-score is 0.633.

For CACCCACCGCCACAAUAAATT against BSG, the median seed-adjusted z-score is 0.211.

As to CCGGCUUCCUCAUUACCUUTT against SLC2A14, the median seed-adjusted z-score is -1.09 (active).

Turning to GGUCUUCAGUGAACAGUUUTT against ZNF562, the median seed-adjusted z-score was -0.0954.

Take GUCGAGUUGUAUCGCAUUATT against COX4I1: the median seed-adjusted z-score was -0.39.

Consider CUGCCGAACUUUUAAACAATT against MCHR2, for which the median seed-adjusted z-score is -0.658.

As to CCUUUAACCAGUCUGCACATT against ZNF85, the median seed-adjusted z-score is -1.01 (active).

As to CGUCAUGAGCCUCUACGAATT against PTPN5, the median seed-adjusted z-score is 0.22.

For GGGAUAUGAUAGAUCCUUATT against CPO, the median seed-adjusted z-score is 0.0875.

With GGAAGAAAGCGGGACUUUUTT against PPME1, the median seed-adjusted z-score is 0.342.

As for CUAGAGUCGCUGUUGAAGATT against DRAP1, the median seed-adjusted z-score was 1.08 (active).

Take AAAUUCCCGUCAUUGAAAATT against SNRPA1: the median seed-adjusted z-score is -2.71 (active).

With CCUCCAUGUCCAACCCAUATT against FOSL2, the median seed-adjusted z-score is -0.372.

For CCUUGACUGUGGACAACAATT against PURA, the median seed-adjusted z-score is -0.0185.

Consider GAAAGGCAGUUUUCGUAAATT against NXF3, for which the median seed-adjusted z-score is 0.672.

As for GCUUUGAAACUACAGAUGATT against HNRNPA3, the median seed-adjusted z-score is 0.915.

In the case of GGAGGCUCGUUUUCCCGUATT against EGR4, the median seed-adjusted z-score is 0.

In the case of GUGCUUCAGUAGGUAUGUATT against ASNS, the median seed-adjusted z-score is -1.1 (active).

As for GGACAGUCUUCUGUAUGCATT against RBM39, the median seed-adjusted z-score is -1.82 (active).

As to CCAAGAUGCGAUCCUCCAATT against HOXA4, the median seed-adjusted z-score is 0.194.

With GGAACUUUUUCGUCGGUAUTT against RNGTT, the median seed-adjusted z-score was -1.55 (active).

Regarding GGAUCCUGGUGAUAAGAGATT against QRICH1, the median seed-adjusted z-score was -1.04 (active).

With GCUCCACAGCAUAUGCUCATT against NFIL3, the median seed-adjusted z-score was 0.4.

As for AGGUCAGGGUUACAGCUUUTT against MPP2, the median seed-adjusted z-score is 0.0496.

On to CGACAGUCUUGCUGAAAAATT against NOTO, for which the median seed-adjusted z-score is -0.193.

For the sequence GCAGCUUCACCUAUCCGAUTT against KLF4, the median seed-adjusted z-score is 0.883.

For GAGUCACAAUCGCAUGAAATT against FKBP9, the median seed-adjusted z-score was 0.359.

As to AGUAGAACGUGUACGCAGATT against MGST1, the median seed-adjusted z-score is -0.0144.

In the case of GGCACUAAGUUUGACCGGATT against AQR, the median seed-adjusted z-score is -1.56 (active).

GCAACUACGUUGACUUCUATT against CTNND2: the median seed-adjusted z-score was -0.0491.

GACCUGCCGUGAUAUCGUUTT against PSMA3: the median seed-adjusted z-score was -0.81.

With GCUUAGGUCUUGCUCUCAATT against YWHAE, the median seed-adjusted z-score is 1.38 (active).

For GGAUCAUACUAGAAGACUATT against TREM1, the median seed-adjusted z-score is 0.

As for AGCUCUACAUUGGCGAUGATT against DUPD1, the median seed-adjusted z-score was -0.406.

CUUUGACAGUGUUCGUGAATT against SGOL2: the median seed-adjusted z-score is 0.114.

For CAGUUGUCCUUGUGGAUAATT against TTF1, the median seed-adjusted z-score is 1.76 (active).

GAAUAUAUCUAAAUCGCAUTT against RORA: the median seed-adjusted z-score is -0.144.

As for UUCCCAUAUUUAUUCGGACTT against AMH, the median seed-adjusted z-score is -0.255.

For CAAUCUAACUUUUCGGACATT against CLCA2, the median seed-adjusted z-score is 0.669.

Consider UGACCGAUGUCUUCCUUAUTT against RHOQ, for which the median seed-adjusted z-score is -0.328.

CCUUGCAACAUGUUCGUGATT against KRIT1: the median seed-adjusted z-score is -0.447.

Turning to GGCUCUUCAAGGCUAUGAATT against ANXA6, the median seed-adjusted z-score was -1.01 (active).

On to GCACUUACGAUGACCGGCATT against TNFAIP1, for which the median seed-adjusted z-score is 0.0766.

As for GAGUAUGCCGUGAAGAUCATT against RPS6KA2, the median seed-adjusted z-score was 0.139.

As for CCAUAUCGAAUAAUAAUGATT against SCRT1, the median seed-adjusted z-score was -0.483.

AGUGGUCCCUUCACAGGAATT against GNRH2: the median seed-adjusted z-score is 1.13 (active).

Regarding CCCUCUCACUUGAAGAUCATT against HYAL1, the median seed-adjusted z-score was -0.163.

On to CCAAUGCAGUGAUUACCGUTT against HSPA1L, for which the median seed-adjusted z-score is -1.27 (active).

GAUCAAAUAUGACUUCCUATT against GPR103: the median seed-adjusted z-score was 0.

In the case of CAUCAGGAAUGGAAUUACATT against SKIL, the median seed-adjusted z-score was -0.868.

CCAUGGGAAUCCAAUCUGUTT against PTTG1: the median seed-adjusted z-score is -0.459.

Consider GCAUGGUCUUUCUACUUGUTT against TUBB2A, for which the median seed-adjusted z-score was 1.03 (active).

As for GGUAUACAAGGAAAGGUUATT against EIF4E, the median seed-adjusted z-score is -0.404.

Take GCCUUUACCCUUGAAGAAATT against ME3: the median seed-adjusted z-score was 0.166.

For the sequence GGUGGUACAAGAGAACGAATT against JARID2, the median seed-adjusted z-score was 0.115.

For the sequence CAACUAUAGUGCUCCCAGUTT against ZFP36L1, the median seed-adjusted z-score is -0.933.

For GUGUCCAACAGAUACGGAATT against DSCAM, the median seed-adjusted z-score is -0.527.

GCAGAUCGAUUUCUCAACATT against ABCA1: the median seed-adjusted z-score was -1.27 (active).

As to CAAUGGUACCUAUGACUAUTT against ALG3, the median seed-adjusted z-score is -0.446.

For the sequence GGAUCCUUCUAUACGCAUATT against SLC4A7, the median seed-adjusted z-score is 0.

For the sequence GCAGCAAAGGAAACCUAAATT against KLRC3, the median seed-adjusted z-score is 0.833.

For the sequence GCUAAAUGGAGGAGACUAATT against HHEX, the median seed-adjusted z-score was -0.428.

As for GCUGGUUAGGAACCGCUCATT against ZNF579, the median seed-adjusted z-score was -0.0604.

As for GAACAUCGUUAUAAGUUGATT against CNTN3, the median seed-adjusted z-score was 0.732.

Regarding GGGAGAACGUGACCAUCUATT against ICAM5, the median seed-adjusted z-score is -1 (active).

In the case of GACUUGAAGAUGCUAAUCATT against TIPIN, the median seed-adjusted z-score was 0.

For CGGUAUCAUUACUGGAUAATT against LNPEP, the median seed-adjusted z-score is -0.386.

As for GGAACGCAGUCGGAUCUCATT against RHOU, the median seed-adjusted z-score is -1.44 (active).

For CCUUCUGAAAGAACGCAAATT against ABCA8, the median seed-adjusted z-score was -0.666.

Take GUUCCAUCUUGAUCGAGUATT against RASSF9: the median seed-adjusted z-score was 0.314.

With GGAUGAUAUUAACAGGUCATT against USP8, the median seed-adjusted z-score is 0.743.

CCAUAAAUGCUACGAAUAUTT against EGFR: the median seed-adjusted z-score was 0.263.

GCAUCAGCUCACAACAAAATT against SF3B4: the median seed-adjusted z-score was -2.56 (active).

As for CGAUCCUAUUCGAUGAGAATT against GRM5, the median seed-adjusted z-score is -0.227.

Turning to CGACAUCUCACUCAUGAAATT against SF3A3, the median seed-adjusted z-score is -2.1 (active).

As to GAUGAUUACCUGCAGAGCATT against MYD88, the median seed-adjusted z-score is -0.365.
